Screening results (PubChem BioAssay)
TWEAK-Fn14 inh: blocks TWEAK-Fn14 interaction in a reporter cell assay; TWEAK-stimulated Fn14 reporter cells, luciferase luminescence, 8 h; inhibition, % at 10 µM; actives 2% (n = 360,000); in the data active = inhibition above about 50%
KKLEB cytotox: reduces viability of KKLEB cystic fibrosis airway cells. KKLEB CF airway cells viability, ATPlite luminescence, overnight; stronger effect = lower value; cells stimulated with P. aeruginosa culture filtrate. activity change (cytotoxicity), % at 5 µM. actives 0.36% (n = 360,000). AID 602141;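 active = corrected activity change at or below -50% at 5 µM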
TROY NFkB inh: TROY signaling inhibition. Q293 LMP1-TROYcd NF-kB luciferase reporter, 4 h. inhibition, % at 10 µM. actives 0.98% (n = 360,000);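 active = compounds whose plate-normalised and pattern-corrected inhibition of the luciferase reporter signal at the single screening dose is 50% or more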
CF NFkB inh: inhibitors of cystic fibrosis induced NF-kB; actives 0.86% (n = 360,000); inhibition, % at 5 µM; KKLEB NF-kB-GFP reporter, PAF-induced, GFP fluorescence overnight;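 active = at least 50% inhibition at 5 µM, scaled per plate between neutral and stimulator controls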;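 note: PAF is a Pseudomonas aeruginosa culture filtrate used as stimulus; plate controls were PAF-stimulated DMSO wells for no effect and unstimulated DMSO wells for full effect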
LGR2 inh: inhibitors of bursicon-induced Drosophila LGR2 receptor cAMP signaling; HEK293 LGR2, CRE-luciferase, bursicon-stimulated, 4 h; inhibition, % at 9.99 µM; actives 0.35% (n = 380,000); AID 720647;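 active = drop in luminescence signal, shown as inhibition above about 50% in the replicate tests, limit read from the data, passing the limit was not always enough; inconclusive = probably only some replicates passing the limit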;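 note: agonist challenge used bursicon conditioned medium at about half maximal strength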
EWS-Fli inh: inhibitors of EWS/Fli oncoprotein transcriptional activity; A673 NR0B1-luciferase reporter, viability-normalised; inhibition, % at 12.6 µM; actives 0.67% (n = 350,000); AID 651661;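 active = mean inhibition of at least 50% after viability correction, with every replicate also passing that limit; inconclusive = mean reaches 50% but only one of two replicates passes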;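 note: firefly luciferase signal divided by Alamar Blue viability fluorescence both relative to DMSO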
* = called active by the depositor; ? = inconclusive; . = not tested or not shown. In the library only some 2.6% were active in any assay of this set; here they are far more common.

SMILES	TWEAK-Fn14 inh	KKLEB cytotox	TROY NFkB inh	CF NFkB inh	LGR2 inh	EWS-Fli inh
CN1N=C2c3ccccc3CCC2C1c1ccc(F)cc1 (stereo not given)	53*	-8	60*	16	-73	-71
CCN(CC)S(=O)(=O)c1ccc(NC(=O)c2ccc(N(C)S(C)(=O)=O)cc2)cc1	50*	16	26	-3	.	.
CC1(C)CC(=O)c2sc(NC(=O)c3cccs3)nc2C1	54*	-16	-27	-12	.	.
CCCC(=O)N1CC2(C1)CN(C(=O)C1CCOCC1)[C@@H](CO)c1[nH]c3cc(OC)ccc3c12	.	.	.	.	-16	-4
Cc1ccc(N=C2SC(C(=O)Nc3ccc(OC(F)(F)F)cc3)C(N)=C2C(=O)Nc2c(C)cc(C)cc2C)cc1 (stereo not given)	64*	-60*	13	72*	-3	.
CCC(=O)N(C)C[C@@H]1Oc2ncc(-c3ccccc3C)cc2C(=O)N([C@@H](C)CO)C[C@@H]1C	.	.	.	.	24	-14
O=C(/C=C/c1ccc([N+](=O)[O-])cc1)c1cccs1	7	7	-8	14	-16	-16
Cc1ccccc1-c1ccc([C@@H]2[C@H](CO)N3CCCCN(S(=O)(=O)Cc4ccccc4)C[C@@H]23)cc1	.	.	.	.	0	57*
CN(C)c1cccc(C(=O)NNC(=O)CN2C(=O)C3CC=CCC3C2=O)c1 (stereo not given)	53*	-6	53*	15	-61	-108
Cn1cc(C(=O)O)c(-c2ccc3c(c2)OCCCO3)n1	-3	5	-18	1	1	-7
COc1ccc2nc(C)cc(Sc3nc4ccccc4s3)c2c1	88*	-44	35	64*	4	-35
COc1ccccc1-c1noc(CCCC(=O)NC2CCCC2)n1	2	-3	12	3	-17	2
COc1ccc(/C=N/NC(=O)c2cccnc2)cc1COc1ccc([N+](=O)[O-])c(C)c1	23	10	55*	-17	.	47
COc1cccc(C(=O)Nc2ccc3c(c2)C(=O)N(C)C[C@H](OC)[C@@H](C)CN(CC2CC2)[C@@H](C)CO3)c1	.	.	.	.	0	8
O=C(NCc1ccccc1F)C1CCCN(C(=O)Nc2ccc(F)cc2)C1 (stereo not given)	-11	13	20	-1	2	.
O=C(NCCc1ccccc1)[C@H]1[C@H](CO)[C@H]2Cn3c(ccc(-c4ccccc4)c3=O)[C@@H]1N2	.	.	.	.	3	-3
COC(=O)c1sc2nc(C)cc(C)c2c1N	-1	16	-26	-24	-20	-15
CC(=O)N[C@H](Cc1c[nH]c2ccccc12)C(=O)O	-7	-4	10	-5	8	2
O=Cc1ccc2ccc3cccnc3c2n1	14	8	-2	9	8	-5
O=C(CN1C2CCCC1CC(NC(=O)c1ccccc1)C2)Nc1ccccc1C(F)(F)F (stereo not given)	39	-9	51*	-5	3	19
Cc1cccc(C)c1NC(=O)CN1CCN(C(=O)CNC(=O)c2ccc(-c3ccccc3)cc2)CC1	-1	1	11	-21	7	-9
Cc1ccc(C2C3=C(CC(C)(C)CC3=O)N=C3c4ccccc4C(=O)C32)cc1 (stereo not given)	58*	-3	28	24	-20	.
O=C(Nc1nc(-c2nc3ccccc3s2)cs1)c1ccc(S(=O)(=O)N2CCOCC2)cc1	78*	-49	64*	55*	?	.
CC12CCC(=O)C=C1CCC1C2CCC2(C)C1CC[C@]2(O)C(=O)CO (stereo not given in full)	-13	-4	13	26	7	7
COc1ccc(C=NNC(=S)NN=Cc2ccc(OC)c(OC)c2)cc1OC	-9	-5	-7	-3	-66	-38
SMILES	TWEAK-Fn14 inh	KKLEB cytotox	TROY NFkB inh	CF NFkB inh	LGR2 inh	EWS-Fli inh
N#C[C@H]1[C@H](c2ccc(-c3cccc(F)c3)cc2)[C@@H](CO)N1C(=O)CN1CCOCC1	.	.	.	.	7	-3
COc1ccc(/C=N/Nc2ccccn2)c(OC)c1OC	-42	-1	-14	-13	-29	-74
CC(=O)NCCc1ccc(S(=O)(=O)Nc2ccc3c(c2)OCCO3)cc1	55*	7	43	10	-22	6
O=C(Nc1cccnc1Cl)c1ccc2c(Cl)c3c(nc2c1)CCC3	54*	-26	-5	-26	-13	2
COc1ccccc1CNc1nc(NCc2cccc(OC)c2OC)c2sccc2n1	76*	-12	75*	13	29	14
COc1ccc(/C=N/OCC(=O)NC(c2ccccc2)c2ccccc2)cc1OC	52*	0	25	9	-15	4
COc1cc(CN2CC3(CCN(C(=O)Nc4c(C)noc4C)CC3)c3c([nH]c4cc(OC)ccc34)[C@H]2CO)cc(OC)c1	.	.	.	.	4	-6
CC(=O)N1CCCCN2[C@H](CO)[C@H](c3ccc(Br)cc3)[C@@H]2C1	.	.	.	.	3	-6
FC(F)(F)c1ccccc1-n1c(-c2ccco2)n[nH]c1=S	88*	5	25	2	17	22
Fc1cccc2sc(Nc3nc4cc5c(cc4s3)OCCO5)nc12	73*	-13	72*	-11	13	.
CCOC(=O)c1c(C)[nH]c(C(=O)NNC(=O)c2ccc(Br)cc2)c1C	56*	-13	55*	19	-30	-23
O=C(N[C@@H]1CC[C@H](CCNS(=O)(=O)c2ccc(F)cc2)O[C@@H]1CO)c1cnccn1	.	.	.	.	-11	1
O=C(CCCOc1ccccc1)N1CCCCC1	86*	6	58*	4	.	.
Cc1ccc(S(=O)(=O)N2[C@@H](c3ccc(C(C)(C)C)cc3)C(C(=O)O)=CC[C@H]2c2cccs2)cc1	22	-2	25	8	3	-28
CN1C(=O)/C(=C\c2cc(N=Nc3ccccc3)ccc2O)SC1=S	50	-36	26	50*	.	.
O=C1C(=O)c2c(ccc3ccccc23)-c2ccccc21	101*	-84*	43	74*	15	14
CCOC(=O)CNC(=O)CSc1nnc(NC(=O)c2ccc(C)cc2)s1	68*	-18	-1	7	73*	42
C[C@H]1CN([C@@H](C)CO)C(=O)c2cccc(NC(=O)c3cnccn3)c2O[C@@H]1CN(C)C	.	.	.	.	1	1
COc1ccc(CNC(=O)c2c(C)oc3c2C(=O)c2ccccc2C3=O)cc1	99*	-82*	56*	90*	77*	32
Cc1ccc2c(c1)c(CC(=O)Nc1ccc(F)cc1)c(C(=O)O)n2C	106*	-9	14	-11	1	-14
